Laboratory results: the antibiotic and cytotoxicity screens of Wong et al. (2023)
The whole screen tested about 39,000 compounds, of which about 3,300 (8.5%) were called active. The sample as a whole holds a higher share of actives than the screen did.

Each molecule was assayed on HepG2 (assay: cytotoxicity call (relative viability < 0.9)). Details: 10 µM.

| Compound | cytotoxicity call |
| --- | --- |
| CC1c2cccc(O)c2C(=O)C2=C(O)C3(O)C(=O)C(C(N)=O)=C(O)C(N(C)C)C3C(O)C21.Cl (centres undefined) | inactive |
| Cc1ccc(S(=O)(=O)Nc2ccc3c(c2)C(=O)N([C@H](C)CO)C[C@H](C)[C@H](CN(C)C(=O)Nc2ccc(F)cc2)OCCCC[C@@H](C)O3)cc1 | inactive |
| Cc1ccc2nc(Nc3ccccc3)nc(-c3ccccc3)c2c1 | inactive |
| C[C@H](CO)N1C[C@H](C)[C@@H](CN(C)Cc2ccc(Cl)c(Cl)c2)Oc2ccc(NC(=O)Nc3ccc(C(F)(F)F)cc3)cc2CC1=O | active |
| COc1cccc(S(=O)(=O)Nc2ccc3c(c2)[C@H]2C[C@H](CC(=O)N4CCCCC4)O[C@H](CO)[C@H]2O3)c1 | inactive |
| O=C1O[C@H](c2ccccc2)[C@H](c2ccccc2)N2[C@H]1[C@@H](C(=O)Nc1nc3ccccc3s1)[C@]1(C(=O)Nc3ccc(C#CC4(O)CCCCCC4)cc31)[C@H]2c1ccccc1OCCO | inactive |
| O=C(NCCO[N+](=O)[O-])c1cccnc1 [listing 2 of 2 here] | inactive |
| C[C@@H]1CN([C@H](C)CO)S(=O)(=O)c2ccc(C#CC(C)(C)O)cc2O[C@@H]1CN(C)Cc1ccc(F)cc1 | inactive |
| CCCc1ncc(C[n+]2ccccc2C)c(N)n1.[Cl-] | inactive |
| COc1ccc(CNC(=O)C[C@H]2C[C@@H]3c4cc(NS(=O)(=O)c5ccc(F)cc5)ccc4O[C@@H]3[C@@H](CO)O2)cc1 | inactive |
| C[C@H]1CN([C@@H](C)CO)C(=O)c2cc(NC(=O)CCCCCC(=O)Nc3ccccc3N)ccc2O[C@@H]1CN(C)C(=O)Nc1ccc(C(F)(F)F)cc1 | inactive |
| COc1ccc(NC(=O)Nc2ccc3c(c2)C(=O)N([C@H](C)CO)C[C@@H](C)[C@@H](CN(C)C(=O)Cc2ccccc2)OCCCC[C@H](C)O3)cc1 | inactive |
| Cc1ccc(S(=O)(=O)Nc2ccc3c(c2)C(=O)N([C@H](C)CO)C[C@@H](C)[C@H](CN(C)Cc2ccc(Oc4ccccc4)cc2)O3)cc1 | active |
| C[C@H]1CN([C@@H](C)CO)C(=O)Cc2cc(NS(C)(=O)=O)ccc2O[C@H]1CN(C)C | inactive |
| Cc1noc(C)c1NC(=O)Nc1ccc2c(c1)C(=O)N([C@H](C)CO)C[C@@H](C)[C@@H](CN(C)C(=O)Nc1ccccc1)OCCCC[C@@H](C)O2 | inactive |
| CC1CCN(C(=O)N2c3ccccc3Sc3ccccc32)CC1 | inactive |
| CC(C)NC(=O)N1C[C@H]2[C@H](C(=O)N(C)Cc3ccccn3)CCS(=O)(=O)[C@H]2C1 | inactive |
| COc1cc(Nc2c(C#N)cnc3cc(OCCCN4CCN(C)CC4)c(OC)cc23)c(Cl)cc1Cl | active |
| O=C1O[C@@H](c2ccccc2)[C@@H](c2ccccc2)N2[C@@H](c3ccc(O)cc3)[C@]3(C(=O)Nc4ccc(C#CC5=CCCCC5)cc43)[C@@H](C(=O)O)[C@H]12 | inactive |
| O=C(NCCO[N+](=O)[O-])c1cccnc1 [listing 1 of 2 here] | active |
| CNC[C@@H]1OCCCC[C@H](C)Oc2ccc(NC(=O)Nc3ccc(C(F)(F)F)cc3)cc2C(=O)N([C@@H](C)CO)C[C@H]1C | inactive |

| Compound | cytotoxicity call |
| --- | --- |
| C[C@@H]1CCCCO[C@@H](CN(C)C)[C@H](C)CN([C@H](C)CO)C(=O)c2cc(NC(=O)Nc3ccc(C(F)(F)F)cc3)ccc2O1 | inactive |
| c1ccc(-c2n[nH]c3c2CCC3)cc1 | inactive |
| COc1ccc(NC(=O)Nc2ccc3c(c2)C(=O)N([C@@H](C)CO)C[C@@H](C)[C@H](CN(C)S(C)(=O)=O)O3)cc1 | inactive |
| C[C@H]1CN([C@@H](C)CO)C(=O)c2cc(NC(=O)Nc3ccc(F)cc3)ccc2O[C@@H]1CN(C)Cc1ccc(Oc2ccccc2)cc1 | active |
| COc1ccc([Si](C)(C)[C@H]2[C@H](CC(=O)N3Cc4ccccc4C[C@H]3CO)O[C@@]3(C(=O)N(Cc4ccc(N5CCOC5=O)cc4)c4ccccc43)[C@@H]2C)cc1 | active |
| COc1ccc(S(=O)(=O)Nc2ccc3c(c2)C(=O)N([C@H](C)CO)C[C@H](C)[C@H](CN(C)Cc2ccc(C(=O)O)cc2)OCCCC[C@@H](C)O3)cc1 | inactive |
| C[C@@H]1CN([C@H](C)CO)C(=O)c2cccc(NS(=O)(=O)c3cccs3)c2O[C@@H]1CN(C)S(=O)(=O)c1cccs1 | inactive |
| C[C@H](CO)N1C[C@H](C)[C@@H](CN(C)Cc2ccc(Oc3ccccc3)cc2)Oc2ccc(NC(=O)Nc3ccc(C(F)(F)F)cc3)cc2C1=O | inactive |
| CC(=O)N1[C@@H]2c3cccc(=O)n3C[C@H]1[C@H](CO)[C@H]2C(=O)N1CCc2ccccc2C1 | inactive |
| C[C@H]1CN([C@@H](C)CO)C(=O)Cc2cc(NC(=O)Nc3ccc(C(F)(F)F)cc3)ccc2O[C@H]1CN(C)S(C)(=O)=O | inactive |
| C[C@H](CO)N1C[C@H](C)[C@@H](CN(C)C(=O)Nc2ccc(C(F)(F)F)cc2)Oc2ccc(NC(=O)CCCCCC(=O)Nc3ccccc3N)cc2C1=O | inactive |
| C[C@@H]1CCCCO[C@@H](CN(C)Cc2ccc(Cl)c(Cl)c2)[C@H](C)CN([C@@H](C)CO)C(=O)c2cc(NC(=O)NC3CCCCC3)ccc2O1 | inactive |
| C[C@H]1CN([C@@H](C)CO)C(=O)c2cc(NS(=O)(=O)c3cccs3)ccc2O[C@H]1CN(C)S(=O)(=O)c1cccs1 | inactive |
| CN(C)CCCCNC(=O)[C@H]1C[C@H]2C(=O)NCC(=O)N2[C@H]1c1cccc(OCCO)c1 | inactive |
| C[C@@H]1CN([C@H](C)CO)C(=O)Cc2cc(NC(=O)Nc3ccc(F)cc3)ccc2O[C@@H]1CN(C)S(=O)(=O)c1cn(C)cn1 | inactive |
| CCOC(=O)[C@@H]1C(Cc2ccccc2)=CN(CCc2ccc(OC)c(OC)c2)C(=O)N1c1ccc(OC)cc1 | inactive |
| C[C@@H]1CN([C@@H](C)CO)C(=O)c2cc(NC(=O)CCC(F)(F)F)ccc2O[C@@H](C)CCCCO[C@@H]1CN(C)CC1CCCCC1 | inactive |
| C[C@@H]1CCCCO[C@@H](CN(C)S(=O)(=O)c2ccc(Cl)cc2)[C@@H](C)CN([C@@H](C)CO)C(=O)c2cc(NC(=O)Nc3ccc(C(F)(F)F)cc3)ccc2O1 | inactive |
| CN1C(=O)c2cc(NC(=O)c3ccc(C(F)(F)F)cc3)ccc2OC[C@H]2O[C@H](CC(=O)NC3Cc4ccccc4C3)CC[C@H]21 | active |
| O=C(OCc1cccc(O)c1O[C@@H]1O[C@H](CO)[C@@H](O)[C@H](O)[C@H]1O)[C@]1(O)C(=O)[C@@H]2C=C[C@H]1c1c2ccc(O)c1O | inactive |
